# Columns and labels:
# Assay in all cases: DAPPL (digital affinity profiling via proximity ligation, sequencing); 10 mM Tris-HCl pH 7.5, 50 mM NaCl, 1 mM DTT, 4% glycerol, room temperature, 30 min; GST-TFs on glutathione beads, 16-mer random dsDNA library, 0.1% formaldehyde crosslink after washing; high values mean tight binding
# [1] = biological target: T1, FLI1 (Homo sapiens, UniProt Q01543 1-452); details: protein: recombinant; tags: N-terminal GST; dsDNA, one strand shown
# T1 sequence: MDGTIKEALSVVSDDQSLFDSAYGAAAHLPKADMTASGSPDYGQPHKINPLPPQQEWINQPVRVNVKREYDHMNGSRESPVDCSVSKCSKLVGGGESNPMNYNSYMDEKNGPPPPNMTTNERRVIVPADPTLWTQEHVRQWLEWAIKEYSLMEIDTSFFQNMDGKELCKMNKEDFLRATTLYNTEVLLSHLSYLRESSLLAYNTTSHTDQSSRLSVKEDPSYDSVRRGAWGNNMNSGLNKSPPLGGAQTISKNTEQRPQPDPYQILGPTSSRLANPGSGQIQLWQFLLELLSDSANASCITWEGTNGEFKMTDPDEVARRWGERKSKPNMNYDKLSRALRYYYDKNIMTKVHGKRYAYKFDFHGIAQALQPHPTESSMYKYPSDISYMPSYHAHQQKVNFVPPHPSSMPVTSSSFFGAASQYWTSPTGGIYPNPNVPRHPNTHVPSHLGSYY
# How it was run: (§1)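 Yeast served to express human transcription factors as GST fusions, which were then captured on glutathione beads and labelled with DNA barcodes. Pooled with a tag-only sample, they were incubated with 200 nmole of a 16-mer random double-stranded DNA library for 30 min at room temperature in Tris/NaCl/DTT/glycerol buffer, washed, crosslinked with 0.1% formaldehyde, ligated by proximity, amplified by PCR and sequenced. Dividing each hexamer's read frequency for a factor by its frequency for the tag-only sample gives the binding signal.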
# [2] = biological target: T2, ELK1 (Homo sapiens, UniProt P19419 1-428); details: protein: recombinant; tags: N-terminal GST; dsDNA, one strand shown
# T2 sequence: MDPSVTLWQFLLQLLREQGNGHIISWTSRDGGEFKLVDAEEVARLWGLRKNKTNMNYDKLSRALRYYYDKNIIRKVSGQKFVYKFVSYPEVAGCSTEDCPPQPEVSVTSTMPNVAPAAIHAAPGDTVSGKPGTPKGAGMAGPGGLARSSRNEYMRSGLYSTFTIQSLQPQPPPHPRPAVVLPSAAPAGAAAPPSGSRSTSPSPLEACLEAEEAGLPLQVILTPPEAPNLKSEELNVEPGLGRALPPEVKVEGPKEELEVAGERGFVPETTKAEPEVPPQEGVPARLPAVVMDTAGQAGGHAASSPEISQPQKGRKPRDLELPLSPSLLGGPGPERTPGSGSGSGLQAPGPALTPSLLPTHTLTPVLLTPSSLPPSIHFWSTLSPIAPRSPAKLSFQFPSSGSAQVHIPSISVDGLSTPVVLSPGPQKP
# How it was run: as §1
# [3] = biological target: T3, GABPA (Homo sapiens, UniProt Q06546 1-454); details: protein: recombinant; tags: N-terminal GST; dsDNA, one strand shown
# T3 sequence: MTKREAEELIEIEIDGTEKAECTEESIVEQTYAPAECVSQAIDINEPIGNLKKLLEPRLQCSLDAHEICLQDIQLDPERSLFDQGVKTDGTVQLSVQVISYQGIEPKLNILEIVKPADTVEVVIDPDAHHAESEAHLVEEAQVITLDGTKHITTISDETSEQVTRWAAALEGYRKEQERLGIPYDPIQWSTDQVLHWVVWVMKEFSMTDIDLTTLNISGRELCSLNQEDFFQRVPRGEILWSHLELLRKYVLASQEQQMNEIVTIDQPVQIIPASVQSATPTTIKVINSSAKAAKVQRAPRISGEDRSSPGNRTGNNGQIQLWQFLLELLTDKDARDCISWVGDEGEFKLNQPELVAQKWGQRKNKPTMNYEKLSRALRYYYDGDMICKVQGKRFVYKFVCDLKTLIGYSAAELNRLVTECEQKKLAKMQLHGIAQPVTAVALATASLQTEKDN
# How it was run: as §1
# [4] = biological target: T4, ERG (Homo sapiens, UniProt P11308 1-479); details: protein: recombinant; tags: N-terminal GST; dsDNA, one strand shown
# T4 sequence: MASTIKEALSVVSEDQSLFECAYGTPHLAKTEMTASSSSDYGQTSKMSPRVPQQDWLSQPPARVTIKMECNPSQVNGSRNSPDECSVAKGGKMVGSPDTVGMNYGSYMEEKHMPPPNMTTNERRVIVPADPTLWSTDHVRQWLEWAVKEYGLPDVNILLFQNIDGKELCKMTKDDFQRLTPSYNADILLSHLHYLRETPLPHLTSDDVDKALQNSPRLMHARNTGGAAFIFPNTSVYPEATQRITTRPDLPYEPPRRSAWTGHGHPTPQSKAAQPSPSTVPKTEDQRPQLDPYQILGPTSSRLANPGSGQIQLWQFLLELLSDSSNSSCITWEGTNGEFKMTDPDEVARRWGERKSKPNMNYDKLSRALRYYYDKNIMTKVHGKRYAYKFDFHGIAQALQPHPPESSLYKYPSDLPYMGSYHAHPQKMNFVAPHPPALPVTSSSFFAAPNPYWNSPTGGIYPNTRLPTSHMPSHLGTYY
# How it was run: as §1
# [5] = biological target: ELF1 (Homo sapiens, UniProt P32519 1-619); details: protein: recombinant; tags: N-terminal GST; dsDNA, one strand shown
# ELF1, sequence (P32519 whole entry): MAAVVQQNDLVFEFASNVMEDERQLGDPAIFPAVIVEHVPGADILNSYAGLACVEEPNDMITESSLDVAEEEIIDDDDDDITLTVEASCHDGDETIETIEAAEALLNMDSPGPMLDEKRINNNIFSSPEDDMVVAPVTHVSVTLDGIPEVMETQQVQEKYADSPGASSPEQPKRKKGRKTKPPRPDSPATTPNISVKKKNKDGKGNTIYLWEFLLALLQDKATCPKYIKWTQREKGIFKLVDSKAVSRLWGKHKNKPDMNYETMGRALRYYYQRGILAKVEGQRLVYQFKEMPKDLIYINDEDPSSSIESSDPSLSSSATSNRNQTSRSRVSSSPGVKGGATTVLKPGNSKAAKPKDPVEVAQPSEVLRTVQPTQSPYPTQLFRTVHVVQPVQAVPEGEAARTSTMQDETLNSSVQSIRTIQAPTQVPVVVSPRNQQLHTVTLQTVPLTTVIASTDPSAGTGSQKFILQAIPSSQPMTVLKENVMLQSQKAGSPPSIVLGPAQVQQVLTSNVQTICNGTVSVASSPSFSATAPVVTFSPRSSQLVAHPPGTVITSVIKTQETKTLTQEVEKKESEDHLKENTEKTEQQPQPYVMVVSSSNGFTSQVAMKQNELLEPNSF
# How it was run: as §1
# [6] = biological target: T5, EHF (Homo sapiens, UniProt Q9NZC4 1-300); details: protein: recombinant; tags: N-terminal GST; dsDNA, one strand shown
# T5 sequence: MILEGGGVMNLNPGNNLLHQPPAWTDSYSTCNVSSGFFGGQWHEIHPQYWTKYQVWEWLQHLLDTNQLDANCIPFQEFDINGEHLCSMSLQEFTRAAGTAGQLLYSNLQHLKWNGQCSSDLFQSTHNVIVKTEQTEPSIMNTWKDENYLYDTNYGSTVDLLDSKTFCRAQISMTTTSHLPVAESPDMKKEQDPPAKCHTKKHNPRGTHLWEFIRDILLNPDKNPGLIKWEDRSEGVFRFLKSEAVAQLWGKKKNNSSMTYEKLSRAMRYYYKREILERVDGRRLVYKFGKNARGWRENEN
# How it was run: as §1
# [7] = biological target: SPI1 (Homo sapiens, UniProt P17947 1-270); details: protein: recombinant; tags: N-terminal GST; dsDNA, one strand shown
# How it was run: as §1
# [8] = biological target: SPIB (Homo sapiens, UniProt Q01892 1-262); details: protein: recombinant; tags: N-terminal GST; dsDNA, one strand shown
# SPIB, sequence (Q01892 whole entry): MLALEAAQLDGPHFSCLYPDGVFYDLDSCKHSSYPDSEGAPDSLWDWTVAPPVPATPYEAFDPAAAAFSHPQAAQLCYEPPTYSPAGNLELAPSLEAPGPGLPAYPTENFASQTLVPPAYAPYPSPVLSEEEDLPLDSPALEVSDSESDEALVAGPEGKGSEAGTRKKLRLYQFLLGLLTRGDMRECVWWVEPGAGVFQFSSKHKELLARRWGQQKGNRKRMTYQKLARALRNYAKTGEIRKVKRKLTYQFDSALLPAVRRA
# How it was run: as §1
# [9] = biological target: T6, ELK3 (Homo sapiens, UniProt P41970 1-407); details: protein: recombinant; tags: N-terminal GST; dsDNA, one strand shown
# T6 sequence: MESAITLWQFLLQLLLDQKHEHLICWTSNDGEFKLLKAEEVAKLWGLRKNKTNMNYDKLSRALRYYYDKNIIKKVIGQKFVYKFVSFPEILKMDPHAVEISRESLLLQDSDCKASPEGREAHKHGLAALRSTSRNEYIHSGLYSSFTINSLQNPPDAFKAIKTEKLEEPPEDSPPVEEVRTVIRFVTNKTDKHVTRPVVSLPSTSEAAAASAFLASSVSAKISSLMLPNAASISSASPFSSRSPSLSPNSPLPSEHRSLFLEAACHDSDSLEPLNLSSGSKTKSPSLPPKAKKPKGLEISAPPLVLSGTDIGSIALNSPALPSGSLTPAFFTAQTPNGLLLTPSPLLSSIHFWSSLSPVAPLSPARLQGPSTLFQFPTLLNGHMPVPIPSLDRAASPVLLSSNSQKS
# How it was run: as §1
# [10] = biological target: T7, FEV (Homo sapiens, UniProt Q99581 1-238); details: protein: recombinant; tags: N-terminal GST; dsDNA, one strand shown
# T7 sequence: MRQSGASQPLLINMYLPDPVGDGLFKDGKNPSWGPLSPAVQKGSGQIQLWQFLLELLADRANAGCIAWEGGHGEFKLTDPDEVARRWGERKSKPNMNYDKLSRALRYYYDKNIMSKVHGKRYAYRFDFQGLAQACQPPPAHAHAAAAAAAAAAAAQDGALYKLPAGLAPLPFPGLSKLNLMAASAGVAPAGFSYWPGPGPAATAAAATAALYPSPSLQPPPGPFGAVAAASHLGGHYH
# How it was run: as §1
# [11] = biological target: ETV5 (Homo sapiens, UniProt P41161 1-510); details: protein: recombinant; tags: N-terminal GST; dsDNA, one strand shown
# ETV5, sequence (P41161 whole entry): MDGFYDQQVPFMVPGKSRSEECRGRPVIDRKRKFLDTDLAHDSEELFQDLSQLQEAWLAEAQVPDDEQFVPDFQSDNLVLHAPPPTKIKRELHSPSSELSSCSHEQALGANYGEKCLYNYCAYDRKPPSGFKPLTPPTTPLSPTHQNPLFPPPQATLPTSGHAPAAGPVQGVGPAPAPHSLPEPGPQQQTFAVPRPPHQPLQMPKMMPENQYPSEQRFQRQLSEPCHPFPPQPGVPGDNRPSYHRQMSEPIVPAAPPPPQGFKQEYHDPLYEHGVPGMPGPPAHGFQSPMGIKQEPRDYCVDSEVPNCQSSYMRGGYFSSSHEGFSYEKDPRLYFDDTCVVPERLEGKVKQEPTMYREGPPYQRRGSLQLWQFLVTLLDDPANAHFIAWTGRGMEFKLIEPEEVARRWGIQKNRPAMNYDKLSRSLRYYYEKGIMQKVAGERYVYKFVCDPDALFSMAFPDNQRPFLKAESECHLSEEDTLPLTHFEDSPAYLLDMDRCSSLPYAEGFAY
# How it was run: as §1
# [12] = biological target: HSF1 (Homo sapiens, UniProt Q00613 1-529); details: protein: recombinant; tags: N-terminal GST; chain copies: 3; dsDNA, one strand shown
# HSF1, sequence (Q00613 whole entry): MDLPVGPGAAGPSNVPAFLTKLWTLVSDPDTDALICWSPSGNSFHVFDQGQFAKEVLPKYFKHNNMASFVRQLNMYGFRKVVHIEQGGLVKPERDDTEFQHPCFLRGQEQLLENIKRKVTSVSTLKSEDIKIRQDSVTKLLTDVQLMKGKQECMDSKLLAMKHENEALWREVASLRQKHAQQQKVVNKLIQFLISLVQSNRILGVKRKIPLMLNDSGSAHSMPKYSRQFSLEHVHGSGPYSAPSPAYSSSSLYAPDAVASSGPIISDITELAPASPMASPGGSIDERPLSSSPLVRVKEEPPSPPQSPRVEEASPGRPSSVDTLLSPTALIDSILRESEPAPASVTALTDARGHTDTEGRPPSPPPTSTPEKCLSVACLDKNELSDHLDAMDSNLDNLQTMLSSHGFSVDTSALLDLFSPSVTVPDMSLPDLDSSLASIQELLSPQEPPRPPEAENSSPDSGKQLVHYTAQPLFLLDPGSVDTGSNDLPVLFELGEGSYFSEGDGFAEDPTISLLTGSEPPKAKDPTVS
# How it was run: as §1
# [13] = biological target: T8, SPIC (Homo sapiens, UniProt Q8N5J4 1-248); details: protein: recombinant; tags: N-terminal GST; dsDNA, one strand shown
# T8 sequence: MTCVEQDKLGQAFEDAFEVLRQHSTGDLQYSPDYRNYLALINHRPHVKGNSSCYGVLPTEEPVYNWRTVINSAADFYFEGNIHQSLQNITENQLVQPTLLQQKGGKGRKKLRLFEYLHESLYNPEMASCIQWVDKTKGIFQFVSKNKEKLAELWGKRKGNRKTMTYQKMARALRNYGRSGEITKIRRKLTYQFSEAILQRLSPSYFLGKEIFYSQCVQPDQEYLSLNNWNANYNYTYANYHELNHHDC
# How it was run: as §1
# [14] = biological target: ELF4 (Homo sapiens, UniProt Q99607 1-663); details: protein: recombinant; tags: N-terminal GST; dsDNA, one strand shown
# ELF4, sequence (Q99607 whole entry): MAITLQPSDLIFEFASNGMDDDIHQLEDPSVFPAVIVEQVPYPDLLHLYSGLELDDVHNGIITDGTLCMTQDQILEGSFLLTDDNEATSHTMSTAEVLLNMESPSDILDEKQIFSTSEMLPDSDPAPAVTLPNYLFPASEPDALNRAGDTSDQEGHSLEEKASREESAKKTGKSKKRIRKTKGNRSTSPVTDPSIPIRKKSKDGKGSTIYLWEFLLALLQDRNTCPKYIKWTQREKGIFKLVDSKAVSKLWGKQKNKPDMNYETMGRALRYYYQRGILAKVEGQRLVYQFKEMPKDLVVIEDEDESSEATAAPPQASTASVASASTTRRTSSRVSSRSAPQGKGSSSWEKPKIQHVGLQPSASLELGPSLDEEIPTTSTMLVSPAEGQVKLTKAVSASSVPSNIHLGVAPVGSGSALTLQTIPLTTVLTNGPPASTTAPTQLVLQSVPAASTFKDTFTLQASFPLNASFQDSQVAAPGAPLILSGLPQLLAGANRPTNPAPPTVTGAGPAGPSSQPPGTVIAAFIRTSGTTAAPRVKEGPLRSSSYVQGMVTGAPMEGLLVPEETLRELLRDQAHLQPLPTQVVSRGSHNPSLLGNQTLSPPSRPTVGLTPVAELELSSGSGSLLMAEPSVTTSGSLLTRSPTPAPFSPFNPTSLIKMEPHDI
# How it was run: as §1
# [15] = biological target: T9, ELK4 (Homo sapiens, UniProt P28324-2 1-405); details: protein: recombinant; tags: N-terminal GST; dsDNA, one strand shown
# T9 sequence: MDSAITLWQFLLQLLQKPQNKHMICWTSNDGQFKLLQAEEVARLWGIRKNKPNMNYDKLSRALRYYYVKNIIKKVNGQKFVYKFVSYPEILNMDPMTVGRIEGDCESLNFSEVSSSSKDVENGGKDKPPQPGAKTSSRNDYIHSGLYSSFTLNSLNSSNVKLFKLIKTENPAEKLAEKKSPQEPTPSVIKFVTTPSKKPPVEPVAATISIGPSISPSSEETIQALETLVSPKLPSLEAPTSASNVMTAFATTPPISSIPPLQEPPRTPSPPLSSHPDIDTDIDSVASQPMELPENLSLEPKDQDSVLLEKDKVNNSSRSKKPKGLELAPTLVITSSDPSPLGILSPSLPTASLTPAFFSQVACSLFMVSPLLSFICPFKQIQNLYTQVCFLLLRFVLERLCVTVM
# How it was run: as §1
# [16] = biological target: T10, ETV2 (Homo sapiens, UniProt O00321 1-342); details: protein: recombinant; tags: N-terminal GST; dsDNA, one strand shown
# T10 sequence: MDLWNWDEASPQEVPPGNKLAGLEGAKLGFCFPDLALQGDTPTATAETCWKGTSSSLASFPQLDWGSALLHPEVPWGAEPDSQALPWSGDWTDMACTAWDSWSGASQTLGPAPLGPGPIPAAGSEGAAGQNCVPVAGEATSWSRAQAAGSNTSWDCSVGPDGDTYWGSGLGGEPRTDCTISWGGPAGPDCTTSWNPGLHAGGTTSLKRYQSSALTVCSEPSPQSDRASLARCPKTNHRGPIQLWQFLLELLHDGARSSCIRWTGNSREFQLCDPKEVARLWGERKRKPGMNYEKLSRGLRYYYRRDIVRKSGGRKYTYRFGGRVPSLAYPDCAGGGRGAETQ
# How it was run: as §1
# [17] = biological target: T11, ELF3 (Homo sapiens, UniProt P78545 1-371); details: protein: recombinant; tags: N-terminal GST; dsDNA, one strand shown
# T11 sequence: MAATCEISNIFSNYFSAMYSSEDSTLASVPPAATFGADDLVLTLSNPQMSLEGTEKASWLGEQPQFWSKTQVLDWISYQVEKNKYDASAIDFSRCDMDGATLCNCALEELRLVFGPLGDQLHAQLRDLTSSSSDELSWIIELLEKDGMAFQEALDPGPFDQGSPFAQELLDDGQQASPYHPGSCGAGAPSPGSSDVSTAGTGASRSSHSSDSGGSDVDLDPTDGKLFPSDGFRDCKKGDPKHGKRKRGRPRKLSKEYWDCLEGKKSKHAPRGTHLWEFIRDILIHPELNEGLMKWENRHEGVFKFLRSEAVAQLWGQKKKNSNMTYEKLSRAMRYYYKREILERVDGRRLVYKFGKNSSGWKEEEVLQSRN
# How it was run: as §1
# [18] = biological target: CRX (Homo sapiens, UniProt O43186 1-299); details: protein: recombinant; tags: N-terminal GST; dsDNA, one strand shown
# CRX, sequence (O43186 whole entry): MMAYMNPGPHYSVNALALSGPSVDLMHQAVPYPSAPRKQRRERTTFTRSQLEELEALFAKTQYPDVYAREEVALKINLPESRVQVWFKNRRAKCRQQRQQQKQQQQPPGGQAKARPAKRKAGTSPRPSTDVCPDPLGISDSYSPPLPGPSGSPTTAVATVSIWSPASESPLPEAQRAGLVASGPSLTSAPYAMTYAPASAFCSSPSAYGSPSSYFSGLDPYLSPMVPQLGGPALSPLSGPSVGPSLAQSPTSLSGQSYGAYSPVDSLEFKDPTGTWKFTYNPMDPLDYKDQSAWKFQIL
# How it was run: as §1
# [19] = biological target: ETV1 (Homo sapiens, UniProt P50549 1-477); details: protein: recombinant; tags: N-terminal GST; dsDNA, one strand shown
# ETV1, sequence (P50549 whole entry): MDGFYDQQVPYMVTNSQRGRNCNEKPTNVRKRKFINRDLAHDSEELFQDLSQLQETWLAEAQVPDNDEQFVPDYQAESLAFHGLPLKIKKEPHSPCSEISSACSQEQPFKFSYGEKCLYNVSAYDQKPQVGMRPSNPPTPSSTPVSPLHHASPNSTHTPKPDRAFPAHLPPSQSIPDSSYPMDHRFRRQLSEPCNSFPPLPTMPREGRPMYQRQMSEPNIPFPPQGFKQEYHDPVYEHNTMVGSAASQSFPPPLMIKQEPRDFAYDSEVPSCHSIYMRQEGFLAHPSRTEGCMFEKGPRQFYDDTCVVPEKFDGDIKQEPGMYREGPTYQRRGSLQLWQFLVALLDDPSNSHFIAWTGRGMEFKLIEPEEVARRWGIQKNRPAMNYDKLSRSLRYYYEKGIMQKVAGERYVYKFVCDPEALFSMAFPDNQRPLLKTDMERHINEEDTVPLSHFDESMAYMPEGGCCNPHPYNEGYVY
# How it was run: as §1
sequence,measurement,setting,value
AATTAA,binding signal,[1],"1.26 fold enrichment (6-mer frequency, TF over GST control)"
same,binding signal,[2],"1.2 fold enrichment (6-mer frequency, TF over GST control)"
same,binding signal,[3],"1.22 fold enrichment (6-mer frequency, TF over GST control)"
same,binding signal,[4],"1.26 fold enrichment (6-mer frequency, TF over GST control)"
same,binding signal,[5],"1.27 fold enrichment (6-mer frequency, TF over GST control)"
same,binding signal,[6],"1.22 fold enrichment (6-mer frequency, TF over GST control)"
same,binding signal,[7],"1.26 fold enrichment (6-mer frequency, TF over GST control)"
same,binding signal,[8],"1.21 fold enrichment (6-mer frequency, TF over GST control)"
same,binding signal,[9],"1.31 fold enrichment (6-mer frequency, TF over GST control)"
same,binding signal,[10],"1.14 fold enrichment (6-mer frequency, TF over GST control)"
same,binding signal,[11],"1.29 fold enrichment (6-mer frequency, TF over GST control)"
same,binding signal,[12],"1.74 fold enrichment (6-mer frequency, TF over GST control)"
same,binding signal,[13],"1.24 fold enrichment (6-mer frequency, TF over GST control)"
same,binding signal,[14],"1.26 fold enrichment (6-mer frequency, TF over GST control)"
same,binding signal,[15],"1.26 fold enrichment (6-mer frequency, TF over GST control)"
same,binding signal,[16],"1.2 fold enrichment (6-mer frequency, TF over GST control)"
same,binding signal,[17],"1.24 fold enrichment (6-mer frequency, TF over GST control)"
same,binding signal,[18],"2.5 fold enrichment (6-mer frequency, TF over GST control)"
same,binding signal,[19],"1.26 fold enrichment (6-mer frequency, TF over GST control)"

# From PMC7862700, “An all-to-all approach to the identification of sequence-specific readers for epigenetic DNA modifications on cytosine”
